The record followed here is PubChem BioAssay (NCATS).

SMILES strings stand for the structures. Records with an inconclusive call do not appear. Where a call stands in place of a potency, no number is given. Active and inactive are the calls of the source. Unless noted, the call rests on the fitted dose curve; in most records, active means well fitted curve in the direction sought with a large enough effect; inconclusive means small, poorly fitted or top-dose-only effect, or another doubt; inactive means no such curve, though single readings can be large; an effect the other way counts as inactive or inconclusive. Numbered stars: 1 amine (or outer) side, 2 acyl side, 3 side chain; on linkers, the order of the positions; unused ones are H or OH. Square brackets hold non-standard residues; d marks the D form. Peptide text beside a SMILES is read from it. X1 = CCCCCCCCCC(=O)[C@H](C(=O)[*:2])[C@@H]1CNC(=O)[C@@H](N[*:1])CS1

For assay [1], the target named is Rap guanine nucleotide exchange factor 3 (Homo sapiens) (UniProt O95398). As to the kind of experiment: Confirmatory qHTS for antagonist of cAMP-regulated guanine nucleotide exchange factor 3 (EPAC1) (AID 1645880). Further: nearly all actives have a fitted effect of over 55% in size. Summed up: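 Released BODIPY-GDP fluoresces less than Rap1-bound BODIPY-GDP; the signal is followed at 480/540 nm at 5-min intervals over 30 min, after 5 min at room temperature. Reactions contain 100 nM EPAC1, 250 nM RAP1B-BODIPY-GDP and 50 uM GDP; results are normalized to ATA and DMSO.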

Assay [2] in a line: Confirmation and Secondary Assay for Modulators of Hemoglobin Beta Chain Splicing at IVS2 654 locus (AID 910).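 Further: per-well total GFP intensity by laser scanning cytometry after 2-day treatment.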 Summed up:
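HeLa cells stably carrying EGFP interrupted by mutant beta-globin IVS2-654 intron (CMV-driven) were treated with compound for 2 days at 37C; corrected splicing was scored as total peak GFP intensity per well (488 nm excitation, 500-520 nm emission).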

The nature of assay [3]: Confirmation and Secondary Assay for Modulators of Hemoglobin Beta Chain Splicing at IVS2 705 locus (AID 930).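 Further: HeLa cells stably expressing the EGFP-705 splicing reporter; GFP fluorescence per well restored by corrected splicing of the IVS2-705 intron in EGFP.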 Summed up:
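Assay measures total GFP intensity per well in HeLa EGFP-705 cells after 2 days with compound; mis-splicing normally truncates EGFP, so fluorescence indicates corrected splicing.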

In assay [4] the target is Ubiquitin carboxyl-terminal hydrolase 1 (Homo sapiens) (UniProt O94782). The experiment in a line: Inhibitors of USP1/UAF1: Pilot qHTS (AID 504865).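 Further: rhodamine fluorescence freed from ubiquitin-rhodamine substrate followed over time; top concentration of the series differs between compounds; nearly all actives have a fitted effect of over 35% in size.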 Put shortly:
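USP1/UAF1 complex at 1 nM preincubated 15 min at room temperature with compound, then Ub-Rho substrate added at 150 nM final. Fluorescence (480/540 nm) read kinetically in 50 mM HEPES pH 7.8, 0.5 mM EDTA, 1 mM TCEP, 0.1 mg/ml BSA, 0.01% Tween-20.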

A short description of assay [5]: qHTS Assay for Lipid Storage Modulators (AID 1519; calls by dose curve). The settings on record: Drosophila S3 cells, BODIPY lipid droplet/cell ratio, laser cytometry, cells loaded with oleic acid; for activity change, negative = inhibition: at 57.5 µM (top of the series). Put shortly:
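Cells seeded at 5,000 per well were treated with compounds over a concentration series and loaded with oleic acid (400 uM, as added). Lipid droplet fluorescence (488 nm excitation, 500-530 nm channel) was read by laser-scanning cytometry and normalized to 20 uM Triacsin C.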
For orientation: qHTS replaces the single test concentration by a dilution series.

The nature of assay [6]: Primary qHTS for small molecule stabilizers of the endoplasmic reticulum resident proteome: Secreted ER Calcium Modulated Protein (SERCaMP) assay (AID 1508630). Summed up: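 The SH-SY5Y reporter protocol was run at 3 concentrations up to 38.3 uM (primary) or 11 concentrations (follow-up): 16 h compound, 100 nM thapsigargin for 4 h, then extracellular luciferase luminescence.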

The nature of assay [7]: qHTS for Antimalaria activity screened against the NCATS CANVASS Library (AID 1347380). Further: nearly all actives have a fitted effect of over 40% in size. Further: potency means the concentration at half of the fitted maximal effect.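 On activity change, negative = inhibition: Plasmodium falciparum strain Dd2 asexual parasites grown in red blood cells.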 Put shortly:
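SYBR Green fluorescence at 485/535 nm was read 18 hr after lysis. This followed a 72 hr incubation at 37C in 5% O2, 5% CO2 of Dd2-infected erythrocytes (0.3% parasitemia, 2.5% final hematocrit) with compounds titrated over 11 concentrations.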

Assay [8] has as its target Cytochrome P450 2C9 (Homo sapiens) (UniProt P11712). As to the kind of experiment: Cytochrome P450 family 2 subfamily C member 9 (CYP2C9) small molecule antagonists: luciferase biochemical (cell-free) qHTS assay (AID 1645842; active means well fitted curve in the direction sought with a large enough effect in the repeat runs; an effect the other way counts as inactive or inconclusive; further: potency means the concentration at half of the fitted maximal effect; nearly all actives have a fitted effect of over 55% in size). Put shortly: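 P450-Glo CYP2C9 system: proluciferin substrate with enzyme in mix containing 0.4% BSA, 10 min at room temperature, then NADPH regeneration solution added and incubated 1 h at 37C. Detection reagent stopped reaction; luminescence read after 20 min as RLU.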

[9] abbreviates: measured here: cell count channel max response.
The mark [10] stands for this setting: measured here: lipid channel max response.

Sequence of Cytochrome P450 2C9 (Homo sapiens) (P11712 whole entry, looked up): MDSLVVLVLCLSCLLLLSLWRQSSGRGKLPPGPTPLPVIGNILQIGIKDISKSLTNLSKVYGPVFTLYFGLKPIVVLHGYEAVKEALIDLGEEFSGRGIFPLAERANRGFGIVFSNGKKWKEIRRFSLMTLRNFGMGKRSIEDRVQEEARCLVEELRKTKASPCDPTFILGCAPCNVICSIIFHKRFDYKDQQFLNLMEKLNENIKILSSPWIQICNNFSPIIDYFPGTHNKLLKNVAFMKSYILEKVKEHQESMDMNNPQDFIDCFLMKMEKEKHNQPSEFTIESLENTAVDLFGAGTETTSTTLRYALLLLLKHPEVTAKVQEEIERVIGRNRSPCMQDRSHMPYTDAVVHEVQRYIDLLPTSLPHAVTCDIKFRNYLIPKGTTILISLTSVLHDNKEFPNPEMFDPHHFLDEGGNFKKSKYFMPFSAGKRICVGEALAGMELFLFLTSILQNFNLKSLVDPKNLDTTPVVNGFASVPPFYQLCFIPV
Sequence of Ubiquitin carboxyl-terminal hydrolase 1 (Homo sapiens) (O94782 whole entry, looked up): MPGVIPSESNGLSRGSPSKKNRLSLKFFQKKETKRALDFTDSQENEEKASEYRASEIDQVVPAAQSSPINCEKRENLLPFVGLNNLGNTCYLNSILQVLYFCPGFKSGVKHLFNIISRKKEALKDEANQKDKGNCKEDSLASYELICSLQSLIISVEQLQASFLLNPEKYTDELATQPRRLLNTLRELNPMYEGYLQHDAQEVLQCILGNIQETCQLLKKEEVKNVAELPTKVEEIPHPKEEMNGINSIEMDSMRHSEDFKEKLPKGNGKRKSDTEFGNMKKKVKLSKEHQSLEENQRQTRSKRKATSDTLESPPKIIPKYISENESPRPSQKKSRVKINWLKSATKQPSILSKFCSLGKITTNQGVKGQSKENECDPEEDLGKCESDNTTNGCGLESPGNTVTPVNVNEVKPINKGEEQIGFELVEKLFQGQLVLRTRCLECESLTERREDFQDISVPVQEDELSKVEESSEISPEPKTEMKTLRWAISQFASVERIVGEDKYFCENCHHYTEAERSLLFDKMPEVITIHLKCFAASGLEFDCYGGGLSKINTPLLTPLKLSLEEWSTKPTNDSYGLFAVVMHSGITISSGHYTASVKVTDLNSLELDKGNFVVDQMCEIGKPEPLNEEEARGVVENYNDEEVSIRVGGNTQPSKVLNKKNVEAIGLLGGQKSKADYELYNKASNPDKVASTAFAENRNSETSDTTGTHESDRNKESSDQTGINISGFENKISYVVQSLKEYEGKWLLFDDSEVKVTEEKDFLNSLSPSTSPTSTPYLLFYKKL
Sequence of Rap guanine nucleotide exchange factor 3 (Homo sapiens) (O95398 whole entry, looked up): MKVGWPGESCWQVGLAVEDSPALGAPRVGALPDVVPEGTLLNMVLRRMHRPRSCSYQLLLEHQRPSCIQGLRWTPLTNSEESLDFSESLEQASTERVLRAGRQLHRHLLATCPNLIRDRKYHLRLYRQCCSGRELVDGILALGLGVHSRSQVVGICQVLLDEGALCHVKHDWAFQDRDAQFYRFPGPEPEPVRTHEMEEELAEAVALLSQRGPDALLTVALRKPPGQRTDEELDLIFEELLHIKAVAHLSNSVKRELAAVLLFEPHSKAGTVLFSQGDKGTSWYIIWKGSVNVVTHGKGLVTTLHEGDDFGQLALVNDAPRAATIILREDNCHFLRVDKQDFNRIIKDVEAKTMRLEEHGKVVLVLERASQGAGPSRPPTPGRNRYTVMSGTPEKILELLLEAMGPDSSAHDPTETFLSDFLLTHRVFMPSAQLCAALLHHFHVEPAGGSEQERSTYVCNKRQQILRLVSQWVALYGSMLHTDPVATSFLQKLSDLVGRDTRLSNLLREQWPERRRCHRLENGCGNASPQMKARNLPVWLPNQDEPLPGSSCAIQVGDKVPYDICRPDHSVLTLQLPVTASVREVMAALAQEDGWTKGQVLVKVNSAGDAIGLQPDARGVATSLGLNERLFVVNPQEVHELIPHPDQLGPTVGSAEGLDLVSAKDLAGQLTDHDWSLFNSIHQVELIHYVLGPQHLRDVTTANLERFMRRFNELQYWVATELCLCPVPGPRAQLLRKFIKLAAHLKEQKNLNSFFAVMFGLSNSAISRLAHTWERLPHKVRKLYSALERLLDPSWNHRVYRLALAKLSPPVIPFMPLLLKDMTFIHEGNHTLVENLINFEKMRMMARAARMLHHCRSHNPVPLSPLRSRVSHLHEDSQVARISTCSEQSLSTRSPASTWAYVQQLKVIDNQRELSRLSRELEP

For `O=C(Nc1ccccc1C(=O)OCc1cc(=O)n2c3c(sc2n1)CCCC3)c1ccc(F)cc1`, the Potency entry in assay [1] was “inactive”.
For the compound `O=C(O)c1nc2cc(Cl)c(Cl)cc2[nH]c1=O`, the call in assay [2] and in assay [3] was inactive. Also, in assay [4], the Potency entry was “inactive”.
In the case of `O=C(O)Cc1cc(I)c(Oc2cc(I)c(O)c(I)c2)c(I)c1`, the result in assay [2] and in assay [3] was inactive. In assay [5], the activity change, negative = inhibition was 3.04% (inactive). Moreover, the max response stood at 12.2% in assay [5] (setting [9]) and 14.7% in assay [5] (setting [10]). Besides, the Potency entry in assay [4] is “inactive”.
For `O=C(OC1Cc2c(O)cc(O)cc2OC1c1cc(O)c(O)c(O)c1-c1c(C2Oc3cc(O)cc(O)c3CC2OC(=O)c2cc(O)c(O)c(O)c2)cc(O)c(O)c1O)c1cc(O)c(O)c(O)c1` (stereo not given), the compound was called inactive in assay [2] and in assay [3]. Besides, the activity change, negative = inhibition in assay [5] was 6.84% (inactive). In addition, the max response stood at 16.9% in assay [5] (setting [9]) and 25.4% in assay [5] (setting [10]).
For the compound `C=C1c2c(Cl)ccc(O)c2C(O)=C2C(=O)[C@]3(O)C(O)=C(C(N)=O)C(=O)[C@@H](N(C)C)[C@@H]3[C@@H](O)C12` (stereo not given in full), the Potency entry in assay [6] is “inactive”.
As to `CC(=O)NC[C@@H]1O[C@H](CC/C=C(C)/C(C)=C/C=O)[C@H](C)C[C@H]1O`, the Potency entry in assay [7] is “inactive”.
On to `Cc1ccc(-c2nnc(Nc3ccc(Br)cc3)c3ccccc23)cc1S(=O)(=O)NCc1nc2ccccc2[nH]1`, for which the Potency in assay [8] was 849 nM (active).
The same measure, in the same setting: then `Cc1ccc(Nc2nnc(-c3ccc(C)c(S(=O)(=O)NCc4nc5ccccc5[nH]4)c3)c3ccccc23)cc1`, with 5350 nM (active).
For `CCCCCCCCCC(=O)[C@@H]1C(=O)N[C@@H](CC(C)C)C(=O)N[C@H](C)C(=O)N2CCC[C@H]2C(=O)N[C@@H](C(C)C)C(=O)N[C@H]2CS[C@H]1CNC2=O` (cyclo(L[dA]PV[X1])), in assay [7], the Potency is 3.3 nM (active).
In the case of `C=C1C[C@@]23C=CC(=O)[C@@](C)(CCC(=O)Nc4c(O)ccc(C(=O)O)c4O)C2C[C@@H]1CC3` (stereo not given in full), the Potency result in assay [7] is “inactive”.
Regarding `C=C[C@@]1(C)CC[C@@H]([C@H](C)C(=O)/C=C/C(C)C)O1`, in assay [7], the Potency entry was “inactive”.
Still for that read-out and setting: under `C=C1C[C@@]23C=CC(=O)[C@@](C)(CCCC(C)C(=O)O)[C@@H]2C[C@@H]1CC3` (stereo not given in full) stands “inactive”; under `CO[C@H]1/C=C/CC[C@@H](S[C@@H]2O[C@H](CO)[C@@H](O)[C@H](O)[C@H]2O)CC(=O)O[C@@H](/C(C)=C/[C@H](C)C(=O)CCCC2CC(=O)NC(=O)C2)[C@@H](C)[C@@H]1O`, “inactive”.
As for `COc1ccc2cc(NC(=O)C3=NO[C@H]4[C@H](O)C=C[C@@H](Cl)[C@@]4(O)C3)c(=O)oc2c1OC`, in assay [7], the Potency result was “inactive”.
